Measurements as given in PMC4552634, “A New Set of Chemical Starting Points with Plasmodium falciparum Transmission-Blocking Potential for Antimalarial Drug Discovery” (PLoS ONE, 2015).
Hit rate of the full screen: of about 13,000 compounds, about 3,200 (25%) showed an effect of 50% or more. The list shows a part of the results.

Tested on: P. falciparum stage V gametocytes
Design: BacTiter-Glo ATP luminescence viability of purified stage V gametocytes in 384-well plates, per cent inhibition versus DMSO
Conditions: 48 h, 5 µM; inhibitor

SMILES | % Inhibition
CN1CCC(NCc2cccc(-c3cccc(-c4nc5ccc(C(F)(F)F)cc5[nH]4)c3)c2)CC1 [TCMDC-132735] | 38.83%
CCOc1cc(Cl)c(C(C)NC(=O)c2cccc(OC)c2)cc1OCC (centres unmarked) [TCMDC-125450] | 81.4%
Cc1cc(N[C@@H](Cc2ccccc2)C(=O)NC2CCCC2)nc(NCc2ccccc2C)n1 [TCMDC-134902] | -12.74%
Cc1cc(NC(=O)NCCN2CCC(NC(=O)c3ccc(C(F)(F)F)cc3)CC2)c2ccccc2n1 [TCMDC-136174] | -43.73%
Cc1cccc2[nH]c(-c3ccc(-c4ccc(CN5CCN(CCO)CC5)cc4)s3)nc12 [TCMDC-133027] | 2.277%
Oc1ccc2[nH]cc(C3CCN(CCC(c4ccccc4)c4ccccc4)CC3)c2c1 [TCMDC-139017] | -54.72%
Nc1nc(N)c2c(ccc3c2ccn3Cc2ccc3c(c2)OCO3)n1 [TCMDC-137808] | 102.2%
CCC1N=C(N)N=C(N)N1OCc1cccc2ccccc12 (stereo not drawn) [TCMDC-131592] | 22.21%
CCc1nc(N)nc(N)c1CCCOc1ccccc1Cl [TCMDC-137928] | -12.09%
FC(F)(F)c1ccc2[nH]c(-c3ccc(-c4ccc(CN5CCN(c6ccncc6)CC5)cc4)s3)nc2c1.O=C(O)C(F)(F)F [TCMDC-132920] | -8.718%
CC(C)CCn1c(Sc2ccc([N+](=O)[O-])cc2C(F)(F)F)nnc1-c1ccccc1Cl [TCMDC-135484] | 10.18%
Cc1ccc2[nH]cc(/C=C/C(=O)NC3CCC(CCN4CCc5ccc(C#N)cc5CC4)CC3)c2c1 (centres unmarked) [TCMDC-139682] | 84.8%
N=C1C=C(N)C(=O)c2ccccc21 [TCMDC-141992] | 106.9%
Cc1[nH]c(C)c(-c2ccc(OCCCc3ccccn3)cc2)c(=O)c1Br [TCMDC-135795] | 65.53%
O=C(NCCCN1CCOCC1)c1cccc(Nc2nccc(Nc3ccc(Oc4ccccc4)cc3)n2)c1 [TCMDC-138604] | 68.84%
O=C(COc1ccccc1)Nn1cnc2ccccc21 [TCMDC-124536] | 15.87%
CC(C)NCc1cccc(-c2cccc(NC(=O)c3ccc(C#N)cc3)c2)c1 [TCMDC-132656] | 89.01%
CCCn1cc2c(ccc3nc(N)nc(N)c32)n1 [TCMDC-137858] | 22.58%
COc1ccc(NC(=O)c2ccc3[nH]c(-c4ccc(Cl)cc4)cc3c2)cc1OCCN(C)C [TCMDC-138706] | -82.62%
Fc1ccc2[nH]c(-c3cccc(-c4cccc(CNCC5CCCO5)c4)c3)nc2c1.O=C(O)C(F)(F)F (centres unmarked) [TCMDC-133091] | -32.27%
COc1cc(C2CCN(CCCCNC(=O)c3ccc(NC(=O)c4cc(C(F)(F)F)cc(C(F)(F)F)c4)cc3)CC2)ccc1OC(C)C [TCMDC-138285] | 55.31%
O=C(c1ccc(Cl)c(Cl)c1)N1CCc2c([nH]c3ccccc23)C1CN1CCCC1 (centres unmarked) [TCMDC-139011] | 81.19%
c1ccc(Oc2ccc(Nc3ccnc4cc(-c5ccc(CNCCN6CCOCC6)o5)ccc34)cc2)nc1 [TCMDC-138423] | -53.28%
Cc1cc(NC(=O)c2coc3cc(F)c(N4CC(C)N(C)C(C)C4)cc23)cnc1-c1ccc(C#N)cc1 (centres unmarked) [TCMDC-141403] | -2.152%

SMILES | % Inhibition
N#Cc1ccc(N(CC(=O)NCCc2ccc(F)cc2)CC2CC2)c2ccccc12 [TCMDC-135573] | -38.52%
COc1ccc(-c2ccc(NC(=O)c3ccc(Cl)cc3)cc2)cc1CN1CCC(O)CC1 [TCMDC-133337] | 0.3946%
O=C(CCCCCNC(=O)c1ccc(O)c(-c2ccc(Cl)c(Cl)c2)c1)NC1CCCc2ccccc21 (centres unmarked) [TCMDC-140866] | 4.143%
COc1ccc(C2NCCc3c2[nH]c2ccccc32)cc1CN1CCN(c2ccc(F)cc2)CC1 (stereo not drawn) [TCMDC-124340] | -3.324%
O=C(NCCCN1CCC(Cc2ccccc2)CC1)c1cc2c(Cl)nc3ccccc3c2s1 [TCMDC-125440] | -22.49%
CC(=O)C1(c2ccccc2)CCN(CCC2(c3ccc(Cl)c(Cl)c3)CN(C(=O)CC(C)C)CCO2)CC1 (centres unmarked) [TCMDC-135324] | -34.64%
Cc1cc(NCc2ccccc2)nc(NCc2ccccc2)n1 [TCMDC-123662] | 26.39%
Cc1cccc2nc(-c3cccc(-c4ccc(NC(=O)Cc5ccc[n+]([O-])c5)cc4)c3)[nH]c12 [TCMDC-136993] | -15.96%
O=C(/C=C/c1ccc(Cl)c(Cl)c1)N1CCC(CN2CCC(Cc3nc4ccccc4[nH]3)CC2)CC1 [TCMDC-140119] | 26.7%
CCNc1cc(C(=O)N[C@@H](Cc2ccccc2)[C@H](O)CN[C@H](C)C(C)(C)C)cc(N2CCCCS2(=O)=O)c1 [TCMDC-135194] | 4.242%
O=S(=O)(NCCN1CCCC1)c1ccc(-c2cccc(CNCc3ccc(F)cc3)c2)cc1F [TCMDC-132275] | 25.81%
CC1CN(Cc2cccc(C#N)c2)CCN1c1ccc(NC(=O)c2cccs2)cc1 (centres unmarked) [TCMDC-134969] | -7.267%
COc1ccc(NC(=O)c2ccc(-c3cc(NC(=O)c4ccnc(N5CCCC5)c4)ccc3C)s2)cc1N1CCN(C)CC1 [TCMDC-136373] | 32.31%
Cc1cc(Cl)c(S(=O)(=O)N(C)c2ccccc2)cc1OCC(=O)NC1CCCCC1 [TCMDC-124368] | -27.39%
CCc1cn2c3c(cc(C(=O)N[C@@H](Cc4ccccc4)[C@H](O)CNC4CC4)cc13)N(CC)S(=O)(=O)CC2 [TCMDC-135553] | 73.35%
O=C(Nc1cccc(-c2cccc(-c3nc4ccc(C(F)(F)F)cc4[nH]3)c2)c1)c1ccoc1 [TCMDC-136844] | 9.594%
COc1ccc2nccc([C@@H](O)CN3CCC(NCc4cc5cc([N+](=O)[O-])ccc5[nH]4)CC3)c2c1 [TCMDC-140693] | 14.13%
CC1(C)N=C(N)N=C(N)N1OCCCCCOc1ccccc1 [TCMDC-131319] | -2.033%
COc1cc2nc(N3CCC(CNC(=O)c4ccc(OC(F)(F)F)cc4)CC3)nc(N)c2cc1OC.O=C(O)C(F)(F)F [TCMDC-138211] | -26.96%
Cc1ccccc1C1CCN(C2CCC(NC(=O)c3csc(-c4cccc(Cl)c4)n3)CC2)CC1 (centres unmarked) [TCMDC-134104] | -68.67%
CC[C@H]1CN2CC[C@@H]1C[C@H]2[C@H](O)c1cc(N2CCC(O)CC2)nc2ccc(OC)cc12 [TCMDC-141415] | 17.87%
O=[N+]([O-])c1ccc(Nc2nc(N/N=C/c3ccc(-c4ccc([N+](=O)[O-])cc4)o3)nc(Nc3ccccc3)n2)cc1 [TCMDC-123858] | -4.596%
Cc1ccc(S(=O)(=O)N2CCN(C(=O)c3cc(-c4ccccc4)n[nH]3)CC2)cc1 [TCMDC-124401] | -51.82%
Cc1cc(C2CCN(CCCCNC(=O)c3ccc(NC(=O)c4ccc(Cl)cc4)cc3)CC2)c(C)cc1OC(C)C [TCMDC-138309] | 96.15%

SMILES | % Inhibition
CC(C)N(Cc1ccc(-c2ccc(C(F)(F)F)cc2)cc1)C(=O)Cn1c(CCc2cccc(F)c2F)cc(=O)c2ccc(CCCN3CCCCC3)cc21 [TCMDC-141581] | 119.6%
CN1CCc2ccc(NC(=O)Nc3ccc(Cl)c(Cl)c3)cc2C1 [TCMDC-133728] | 0.1652%
OCC1CCN(Cc2cccc(-c3cccc(-c4nc5ccc(C(F)(F)F)cc5[nH]4)c3)c2)CC1 [TCMDC-133129] | 41.06%
Cn1cc(C(=O)Nc2cccc(-c3cccc(-c4nc5ccc(F)cc5[nH]4)c3)c2)n(C)c1=O [TCMDC-137136] | -0.01557%
COc1c(C2CCN(CCCCNC(=O)c3cc(-c4ccc(Cl)cc4)[nH]c3C)CC2)ccc2c1CCCC2 [TCMDC-135270] | 45.24%
CCNc1cc(C(=O)N[C@@H](Cc2ccccc2)[C@H](O)CN[C@@H]2CCc3ccccc32)cc(N2CCCC2=O)c1 [TCMDC-132414] | 21.82%
O=C(C=Cc1ccc(Cl)c(Cl)c1)NCCCCCN1CCC(CCCNC(=O)C2CC2c2ccccc2)CC1 (centres unmarked) [TCMDC-139572] | -16.95%
Cc1ccc(OC2CCN(CCCCC3(C)C(=O)Nc4ccccc43)CC2)cc1 (centres unmarked) [TCMDC-140795] | -17.97%
O=C(/C=C/c1ccc(Cl)c(Cl)c1)NCCCCCN1CC[C@H](NC(=O)Nc2ccc(Oc3ccccc3)cc2)C1 [TCMDC-139512] | 98.95%
CN(C)c1cc(N/N=C/c2cc(Cl)ccc2O)nc(N(C)C)n1 [TCMDC-125812] | -69.18%
COc1ccccc1NC(=O)NC1CCN(CCCCCNC(=O)/C=C/c2ccc(Cl)c(Cl)c2)CC1 [TCMDC-139385] | -13.68%
CCc1ccc2c(c1O)CCN(C)C2Cc1ccccc1Cl (centres unmarked) [TCMDC-137165] | 18.04%
CCc1c(C)nc(-n2nc(C)cc2NC(=O)CC(c2ccccc2)c2ccccc2)[nH]c1=O [TCMDC-124933] | -29.94%
COc1ccc(OCCCN2CCCCC2)cc1S(=O)(=O)c1ccc(OCc2ccc(C(F)(F)F)cc2)cc1 [TCMDC-132410] | 92.2%
CCc1cc(OC)c(C(=O)NC2CCN(C[C@H](O)c3ccnc4ccc(OC)cc34)CC2)cc1Br [TCMDC-141169] | -16.9%
CC(C)n1ncc2c(C(=O)N3CCCCCC3)cc(-c3ccccc3)nc21 [TCMDC-125259] | 6.769%
O=C(Nc1cccc(CN2CCCN(Cc3cccnc3)CC2)c1)c1ccc(Cl)c(Cl)c1 [TCMDC-141824] | 12.34%
O=C(Nc1ccc(Cl)cc1)c1ccc(CN2CCCN(Cc3cccc(Cl)c3)CC2)cc1 [TCMDC-136405] | 70.05%
CCN(C1CCCCC1)S(=O)(=O)c1ccc(OC)c(N2CCN(C(=O)C(Cl)(Cl)Cl)CC2)c1 [TCMDC-139319] | 82.34%
Cc1cc(OCCCNc2nc(NCCc3ccc(O)cc3)nc(N3CCNCC3)n2)c(Cl)c(C)c1Cl [TCMDC-134048] | -28.15%
O=C(Nc1nc(-c2ccccn2)cc2ccccc12)c1cccc(Cl)c1 [TCMDC-123886] | 116.1%
Oc1c(Cl)cc(-c2ccccc2)cc1CNC1CCCCC1 [TCMDC-137170] | -21.36%
CCOc1cc(C(=O)Nc2ccc3nc(N4CCCCC4)cc(C)c3c2)cc(OCC)c1OCC [TCMDC-125449] | -1.386%
